{
  "source": "the supplement of paper PMC8975748",
  "note": "Structures can show the parent of a compound that is named as a salt.",
  "data": [
    {"test_system": "Saccharomyces cerevisiae BY4741 SeMeCo community", "assay": "z-score of subpopulation abundance vs DMSO median, subpopulation auxotrophic for HM; higher = larger share of this subpopulation than in DMSO controls", "conditions": "10 µM; 24 h; SM minimal medium; subpopulation (auxotrophy): HM", "method_in_brief": "(§1)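 A Saccharomyces cerevisiae BY4741 community carried four plasmids, each restoring one auxotrophy and encoding a distinct fluorescent protein. It was pre-grown overnight to OD600 1.0, diluted to 0.3, and 70 µl was added to 384-well plates acoustically predosed with library drugs (10 µM final), then grown 24 h in minimal SM medium. Cells were paraformaldehyde-fixed and imaged by automated confocal microscopy, with single-auxotroph fluorescent strains setting thresholds and autofluorescence correction. Each subpopulation's abundance was scored as a z-score against the vehicle-well median.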", "values": [
      {"smiles": "CC(C(=O)O)c1ccc(C(=O)c2cccs2)cc1", "note": "(stereo not given) [Suprofen]", "z-score of subpopulation abundance": -0.73},
      {"smiles": "COc1cccc2c1C(=O)c1c(O)c3c(c(O)c1C2=O)C[C@@](O)(C(=O)CO)C[C@@H]3O[C@H]1C[C@H](N)[C@H](O[C@@H]2CCCCO2)[C@H](C)O1", "note": "[Pirarubicin]", "z-score of subpopulation abundance": -5.17},
      {"smiles": "Nc1c(CC(=O)O)cccc1C(=O)c1ccccc1", "note": "[Amfenac Sodium Monohydrate]", "z-score of subpopulation abundance": 1.16},
      {"smiles": "CN1CCN(c2c(F)cc3c(=O)c(C(=O)O)cn4c3c2OCN4C)CC1", "note": "[Marbofloxacin]", "z-score of subpopulation abundance": -0.43},
      {"smiles": "CN1CCOC(c2ccccc2)c2ccccc2C1", "note": "(stereo not given) [Nefopam HCl]", "z-score of subpopulation abundance": -0.51},
      {"smiles": "COc1ccc(C(C)=O)c(O)c1", "note": "[Paeonol]", "z-score of subpopulation abundance": -0.35},
      {"smiles": "Cc1ccc2c(Cl)cc(Cl)c(O)c2n1", "note": "[Chlorquinaldol]", "z-score of subpopulation abundance": 33.5},
      {"smiles": "NC[C@@H]1O[C@H](O[C@H]2[C@@H](O)[C@H](O[C@@H]3[C@@H](O)[C@H](N)C[C@H](N)[C@H]3O[C@H]3O[C@H](CO)[C@@H](O)[C@H](O)[C@H]3N)O[C@@H]2CO)[C@H](N)[C@@H](O)[C@@H]1O", "note": "[Paromomycin Sulfate]", "z-score of subpopulation abundance": 1.15},
      {"smiles": "COc1cc(NS(=O)(=O)c2ccc(N)cc2)nc(OC)n1", "note": "[SulfadiMethoxine sodium]", "z-score of subpopulation abundance": 0.06},
      {"smiles": "CCN1CCN(c2cc3c(cc2F)c(=O)c(C(=O)O)cn3C2CC2)CC1", "note": "[Enrofloxacin]", "z-score of subpopulation abundance": -0.25},
      {"smiles": "O=C1CN(/N=C/c2ccc(-c3ccc([N+](=O)[O-])cc3)o2)C(=O)N1", "note": "[Dantrolene sodium]", "z-score of subpopulation abundance": 0.62},
      {"smiles": "Cc1cc(-c2ccc(/N=N/c3ccc4c(S(=O)(=O)O)cc(S(=O)(=O)O)c(N)c4c3O)c(C)c2)ccc1/N=N/c1ccc2c(S(=O)(=O)O)cc(S(=O)(=O)O)c(N)c2c1O", "note": "[Evans Blue]", "z-score of subpopulation abundance": -7.3},
      {"smiles": "CCc1cccc2c3c([nH]c12)C(CC)(CC(=O)O)OCC3", "note": "(stereo not given) [Etodolac]", "z-score of subpopulation abundance": -0.61},
      {"smiles": "CO[C@H]1C[C@@H]2CC[C@@H](C)[C@@](O)(O2)C(=O)C(=O)N2CCCC[C@H]2C(=O)O[C@H]([C@H](C)C[C@@H]2CC[C@@H](OP(C)(C)=O)[C@H](OC)C2)CC(=O)[C@H](C)/C=C(\\C)[C@@H](O)[C@@H](OC)C(=O)[C@H](C)C[C@H](C)/C=C/C=C/C=C/1C", "note": "[Ridaforolimus (Deforolimus, MK-8669)]", "z-score of subpopulation abundance": 20.9},
      {"smiles": "CC1=CC[C@@](O)(C(C)C)CC1", "note": "[Terpinen-4-ol]", "z-score of subpopulation abundance": -0.39},
      {"smiles": "CN1[C@@H](CC(=O)c2ccccc2)CCC[C@H]1C[C@H](O)c1ccccc1", "note": "[Lobeline hydrochloride]", "z-score of subpopulation abundance": 0.17},
      {"smiles": "CCC(C)n1ncn(-c2ccc(N3CCN(c4ccc(OCC5COC(Cn6cncn6)(c6ccc(Cl)cc6Cl)O5)cc4)CC3)cc2)c1=O", "note": "(stereo not given) [Itraconazole]", "z-score of subpopulation abundance": 7.45},
      {"smiles": "OC[C@H]1O[C@H](OCC2O[C@@H](O)[C@H](O)[C@@H](O)[C@@H]2O)[C@H](O)[C@@H](O)[C@H]1O", "note": "(stereo not given in full) [Melibiose]", "z-score of subpopulation abundance": -0.15},
      {"smiles": "C[N+](C)(C)CCO.[Cl-]", "note": "[Choline Chloride]", "z-score of subpopulation abundance": -1.2},
      {"smiles": "COc1ccc(C(Cl)=C(c2ccc(OC)cc2)c2ccc(OC)cc2)cc1", "note": "[Chlorotrianisene]", "z-score of subpopulation abundance": 1.06},
      {"smiles": "COC(=O)C1=C(C#N)NC(C)=C(C(=O)OC(C)C)C1c1cccc([N+](=O)[O-])c1", "note": "(stereo not given) [Nilvadipine]", "z-score of subpopulation abundance": 1.37},
      {"smiles": "CC(=O)O[C@]1(C(C)=O)CC[C@H]2[C@@H]3C[C@H](C)C4=CC(=O)CC[C@]4(C)[C@H]3CC[C@@]21C", "note": "[Medroxyprogesterone acetate]", "z-score of subpopulation abundance": 0.17},
      {"smiles": "Cc1onc(-c2c(Cl)cccc2Cl)c1C(=O)N[C@@H]1C(=O)N2[C@@H]1SC(C)(C)[C@@H]2C(=O)O", "note": "[Dicloxacillin Sodium]", "z-score of subpopulation abundance": -0.31},
      {"smiles": "C(=C\\c1ccccc1)/CN1CCN(C(c2ccccc2)c2ccccc2)CC1", "note": "[Cinnarizine]", "z-score of subpopulation abundance": -0.68},
      {"smiles": "C=CC[N+]1([C@H]2C[C@H]3[C@@H]4CC[C@H]5C[C@H](O)[C@@H](N6CCOCC6)C[C@]5(C)[C@H]4CC[C@]3(C)[C@H]2OC(C)=O)CCCC1", "note": "[Rocuronium Bromide]", "z-score of subpopulation abundance": -0.59},
      {"smiles": "Cc1c(OCC(F)(F)F)ccnc1C[S@@+]([O-])c1nc2ccccc2[nH]1", "note": "[Dexlansoprazole]", "z-score of subpopulation abundance": 0},
      {"smiles": "Cc1nc(C)c(Cl)c(O)c1Cl", "note": "[Clopidol]", "z-score of subpopulation abundance": -0.62},
      {"smiles": "COc1ccc(C(=O)NCc2ccc(OCCN(C)C)cc2)cc1OC", "note": "[Itopride hydrochloride]", "z-score of subpopulation abundance": 0.17},
      {"smiles": "CSCC1CN(/N=C/c2ccc([N+](=O)[O-])o2)C(=O)O1", "note": "(stereo not given) [Nifuratel]", "z-score of subpopulation abundance": 1.92}
    ]},
    {"test_system": "Saccharomyces cerevisiae BY4741 SeMeCo community", "assay": "z-score of subpopulation abundance vs DMSO median, subpopulation auxotrophic for HU; higher = larger share of this subpopulation than in DMSO controls", "conditions": "10 µM; 24 h; SM minimal medium; subpopulation (auxotrophy): HU", "method_in_brief": "as §1", "values": [
      {"smiles": "CC(C(=O)O)c1ccc(C(=O)c2cccs2)cc1", "note": "(stereo not given) [Suprofen]", "z-score of subpopulation abundance": -0.02},
      {"smiles": "COc1cccc2c1C(=O)c1c(O)c3c(c(O)c1C2=O)C[C@@](O)(C(=O)CO)C[C@@H]3O[C@H]1C[C@H](N)[C@H](O[C@@H]2CCCCO2)[C@H](C)O1", "note": "[Pirarubicin]", "z-score of subpopulation abundance": 4},
      {"smiles": "N=C(N)NC(=N)N1CCOCC1", "note": "[Moroxydine HCl]", "z-score of subpopulation abundance": -0.45},
      {"smiles": "Nc1c(CC(=O)O)cccc1C(=O)c1ccccc1", "note": "[Amfenac Sodium Monohydrate]", "z-score of subpopulation abundance": -0.95},
      {"smiles": "CN1CCOC(c2ccccc2)c2ccccc2C1", "note": "(stereo not given) [Nefopam HCl]", "z-score of subpopulation abundance": 0.21},
      {"smiles": "COc1ccc(C(C)=O)c(O)c1", "note": "[Paeonol]", "z-score of subpopulation abundance": 0.44},
      {"smiles": "CN(C)CCC=C1c2ccccc2C=Cc2ccccc21", "note": "[Cyclobenzaprine HCl]", "z-score of subpopulation abundance": 0.59},
      {"smiles": "O=C1CN(/N=C/c2ccc(-c3ccc([N+](=O)[O-])cc3)o2)C(=O)N1", "note": "[Dantrolene sodium]", "z-score of subpopulation abundance": -3.33},
      {"smiles": "Cc1cc(-c2ccc(/N=N/c3ccc4c(S(=O)(=O)O)cc(S(=O)(=O)O)c(N)c4c3O)c(C)c2)ccc1/N=N/c1ccc2c(S(=O)(=O)O)cc(S(=O)(=O)O)c(N)c2c1O", "note": "[Evans Blue]", "z-score of subpopulation abundance": 10.3},
      {"smiles": "NC[C@H]1O[C@H](O[C@H]2[C@H](O)[C@@H](O[C@H]3O[C@H](CO)[C@@H](O)[C@H](N)[C@H]3O)[C@H](N)C[C@@H]2N)[C@H](N)C[C@@H]1O", "note": "[Tobramycin]", "z-score of subpopulation abundance": 0},
      {"smiles": "CCc1cccc2c3c([nH]c12)C(CC)(CC(=O)O)OCC3", "note": "(stereo not given) [Etodolac]", "z-score of subpopulation abundance": -0.8},
      {"smiles": "CC1=CC[C@@](O)(C(C)C)CC1", "note": "[Terpinen-4-ol]", "z-score of subpopulation abundance": 0.31},
      {"smiles": "CC[C@@H]1/C=C(\\C)C[C@H](C)C[C@H](OC)[C@H]2O[C@@](O)(C(=O)C(=O)N3CCCC[C@H]3C(=O)O[C@H](/C(C)=C/[C@@H]3CC[C@H](Cl)[C@H](OC)C3)[C@H](C)[C@@H](O)CC1=O)[C@H](C)C[C@@H]2OC", "note": "[Pimecrolimus]", "z-score of subpopulation abundance": -0.6},
      {"smiles": "CC[N+](CC)(CC)CCOc1cccc(OCC[N+](CC)(CC)CC)c1OCC[N+](CC)(CC)CC", "note": "[Gallamine Triethiodide]", "z-score of subpopulation abundance": 0.25},
      {"smiles": "CN1[C@@H](CC(=O)c2ccccc2)CCC[C@H]1C[C@H](O)c1ccccc1", "note": "[Lobeline hydrochloride]", "z-score of subpopulation abundance": -0.75},
      {"smiles": "CCC(C)n1ncn(-c2ccc(N3CCN(c4ccc(OCC5COC(Cn6cncn6)(c6ccc(Cl)cc6Cl)O5)cc4)CC3)cc2)c1=O", "note": "(stereo not given) [Itraconazole]", "z-score of subpopulation abundance": 7.89},
      {"smiles": "OC[C@H]1O[C@H](OCC2O[C@@H](O)[C@H](O)[C@@H](O)[C@@H]2O)[C@H](O)[C@@H](O)[C@H]1O", "note": "(stereo not given in full) [Melibiose]", "z-score of subpopulation abundance": 0.74},
      {"smiles": "COc1ccc(C(Cl)=C(c2ccc(OC)cc2)c2ccc(OC)cc2)cc1", "note": "[Chlorotrianisene]", "z-score of subpopulation abundance": 0.01},
      {"smiles": "CC(=O)O[C@]1(C(C)=O)CC[C@H]2[C@@H]3C[C@H](C)C4=CC(=O)CC[C@]4(C)[C@H]3CC[C@@]21C", "note": "[Medroxyprogesterone acetate]", "z-score of subpopulation abundance": 0.62},
      {"smiles": "O=C(c1ccc(F)cc1)C1CCN(CCn2c(=O)[nH]c3ccccc3c2=O)CC1", "note": "[Ketanserin]", "z-score of subpopulation abundance": -0.13},
      {"smiles": "Cc1onc(-c2c(Cl)cccc2Cl)c1C(=O)N[C@@H]1C(=O)N2[C@@H]1SC(C)(C)[C@@H]2C(=O)O", "note": "[Dicloxacillin Sodium]", "z-score of subpopulation abundance": -0.23},
      {"smiles": "C(=C\\c1ccccc1)/CN1CCN(C(c2ccccc2)c2ccccc2)CC1", "note": "[Cinnarizine]", "z-score of subpopulation abundance": 1.5},
      {"smiles": "C=CC[N+]1([C@H]2C[C@H]3[C@@H]4CC[C@H]5C[C@H](O)[C@@H](N6CCOCC6)C[C@]5(C)[C@H]4CC[C@]3(C)[C@H]2OC(C)=O)CCCC1", "note": "[Rocuronium Bromide]", "z-score of subpopulation abundance": -0.39},
      {"smiles": "CCn1cc(C(=O)O)c(=O)c2cc(F)c(N3CCNCC3)cc21", "note": "[Norfloxacin]", "z-score of subpopulation abundance": -0.03},
      {"smiles": "CN1CCC(=C2c3ccccc3CCc3sccc32)CC1", "note": "[Pizotifen Malate]", "z-score of subpopulation abundance": -0.33},
      {"smiles": "CC1(C)S[C@@H]2[C@H](NC(=O)[C@H](NC(=O)N3CCN(S(C)(=O)=O)C3=O)c3ccccc3)C(=O)N2[C@H]1C(=O)O", "note": "[Mezlocillin Sodium]", "z-score of subpopulation abundance": 0.3},
      {"smiles": "Cc1c(OCC(F)(F)F)ccnc1C[S@@+]([O-])c1nc2ccccc2[nH]1", "note": "[Dexlansoprazole]", "z-score of subpopulation abundance": -0.32},
      {"smiles": "Cc1nc(C)c(Cl)c(O)c1Cl", "note": "[Clopidol]", "z-score of subpopulation abundance": -0.28},
      {"smiles": "O=C(CCCN1CCN(c2ccccn2)CC1)c1ccc(F)cc1", "note": "[Azaperone]", "z-score of subpopulation abundance": 0.16},
      {"smiles": "COc1ccc(C(=O)NCc2ccc(OCCN(C)C)cc2)cc1OC", "note": "[Itopride hydrochloride]", "z-score of subpopulation abundance": 0.11},
      {"smiles": "CSCC1CN(/N=C/c2ccc([N+](=O)[O-])o2)C(=O)O1", "note": "(stereo not given) [Nifuratel]", "z-score of subpopulation abundance": -5.85}
    ]}
  ]
}
